Source: PubChem BioAssay (NCI)
Compounds without any hit were thinned out: in the full panel of roughly 79,000, 15% have a hit. No stated cut-off is given here; in the data, active means growth inhibition above about 70%; inactive means the rest.

Tests used:
[1] = NCI Yeast Anticancer Drug Screen. Data for the rad50 strain (AID 155);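 further: 0% = growth of vehicle-only cultures of the same strain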; conditions: S. cerevisiae rad50 strain growth inhibition; at 50.0 µM; hits give high values
In short: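 Relative growth inhibition (compound vs vehicle) was measured in yeast with a defined repair-gene alteration.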

[2] = NCI Yeast Anticancer Drug Screen. Data for the mec2-1 strain (AID 157); conditions: S. cerevisiae mec2-1 strain, at 50.0 µM, hits give high values
In short: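 Readout is yeast growth inhibition, normalised to vehicle-treated controls, in the mec2-1 strain exposed to compound.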

[3] = NCI Yeast Anticancer Drug Screen. Data for the sgs1 mgt1 strain (AID 161);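 further: 0% = growth of cultures given vehicle only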; conditions: S. cerevisiae sgs1 mgt1 strain, at 50.0 µM, hits give high values
In short: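 Percent growth inhibition was derived by comparing compound-exposed mutant yeast with vehicle-exposed cultures. The strain carries alterations in DNA damage repair.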

[4] = NCI Yeast Anticancer Drug Screen. Data for the cln2 rad14 strain (AID 165);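 further: 0% = growth equal to vehicle treated cultures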; conditions: S. cerevisiae cln2 rad14 strain, at 50.0 µM, hits give high values
In short: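 Relative to vehicle controls, growth inhibition of compound-treated cln2 rad14 yeast was recorded.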

[5] = NCI Yeast Anticancer Drug Screen. Data for the bub3 strain (AID 167); conditions: S. cerevisiae bub3 mutant strain, at 50.0 µM, hits give high values
In short: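 Screening used yeast with an engineered genetic alteration affecting cell cycle control. Compound-exposed cultures were compared with vehicle cultures, and reduced growth was taken as inhibition.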

[6] = NCI Yeast Anticancer Drug Screen. Data for the mlh1 rad18 strain (AID 175); conditions: S. cerevisiae mlh1 rad18 strain growth inhibition; at 50.0 µM; hits give high values
In short: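 Test agents were incubated with a yeast strain of defined genotype (DNA damage repair defect). Inhibition of growth was derived by comparison with vehicle-exposed cultures.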

Measured: growth inhibition

O=Cc1c2c(cc3c1CC1(C3)Cc3cc4c(c(C=O)c3C1)CCC4)CCC2
inactive: [1] -26.4% | [2] -40.1% | [3] -25.9% | [4] 3.7% | [5] 26.8% | [6] 1.35%

N#CC(C#N)=C(N)/C(C#N)=C/c1ccc2ccccc2n1
inactive: [1] -0.25% | [2] -11.2% | [3] -5.75% | [4] 12.8% | [5] -5.45% | [6] -12.2%

CC1=C(c2cc(C(=O)Nc3cccc(Cl)c3)nc(NC#N)n2)Sc2ccccc2N1
inactive: [1] 25.6% | [2] 0.9% | [3] -0.7% | [4] 16.4% | [5] 4.75% | [6] 33.5%

NCC(=O)NC1(C(=O)NCC(=O)O)CCCC1
inactive: [1] -2.45% | [2] -2.2% | [3] -20.9% | [4] -13.9% | [5] 6.5% | [6] 1.3%

COC(=O)CCc1c(C)[nH]c(C(=O)OC(C)(C)C)c1C
inactive: [1] -9.45% | [2] 9.3% | [3] -10.9% | [4] 14.9% | [5] -4.05% | [6] -3.05%

CN(C)c1ccc(C2(c3ccc(N(C)C)cc3)NNC(=O)c3ccccc32)cc1
inactive: [1] 17.2% | [2] 7.95% | [3] 9.35% | [4] 12.7% | [5] 21.1% | [6] -0.3%

[O-]c1csc2n(-c3ccccc3)c3ccccc3[n+]12
inactive: [1] 4.95% | [2] -16% | [3] 1.85% | [4] 28.4% | [5] -4.65% | [6] 6.65%

Nc1nc(=S)c2ncn(C3OC(COC(=O)c4ccc([N+](=O)[O-])cc4)C(OC(=O)c4ccc([N+](=O)[O-])cc4)C3OC(=O)c3ccc([N+](=O)[O-])cc3)c2[nH]1 (centres undefined)
inactive: [1] 3.35% | [2] 3.35% | [3] -2.65% | [4] -1.7% | [5] -5.65% | [6] 14.3%

c1ccc(Cc2ncc(-c3ccccc3)cc2-c2ccccc2)cc1
inactive: [1] -19.4% | [2] -14.8% | [3] 3.1% | [4] 3.65% | [5] 7.3% | [6] 4.2%

O=C(Nc1ccccc1-c1nn(CO)c(=S)n(CO)c1=O)C(F)(F)F
inactive: [1] 40.2% | [2] 23.9% | [3] 43.2% | [4] 12.6% | [5] -22.6% | [6] 20.2%

COc1ccc(-n2c(C)nc3c(cnn3C3OC(CO)C(O)C3O)c2=O)cc1 (centres undefined)
inactive: [1] 16.2% | [2] -5.6% | [3] -15.1% | [4] -4.15% | [5] -1.9% | [6] 11.2%

COc1ccc(C2C(C(=O)NCc3ccccc3)=C(C)NC(C)=C2C(=O)NCc2ccccc2)cc1OC
inactive: [1] -1.8% | [2] -4.5% | [3] -23.6% | [4] 8.4% | [5] 3.35% | [6] 16.9%

CCCCc1ccc(-n2c(C)nc3[nH]cc(C)c3c2=N)cc1
inactive: [1] -1.35% | [2] -10.9% | [3] -3.5% | [4] -1.75% | [5] -2.5% | [6] -3.75%

O=C(O)C(O)C(O)C(O)C(O)C(=O)O.[NH-]C1CCCCC1[NH-].[Pt+2] (centres undefined)
inactive: [1] 8.15% | [2] -3.25% | [3] -1.55% | [4] 12.9% | [5] 8.25% | [6] 6.75%

CCN(CC)C1=NS(=O)(=O)c2ccccc21
inactive: [1] 1.2% | [2] -3.65% | [3] 9.45% | [4] -11.4% | [5] 2.3% | [6] 0.5%

C[N+](C)(C)CCc1ccc2ccccc2c1
inactive: [1] 12.2% | [2] 11.8% | [3] 9.35% | [4] 0.1% | [5] 5.7% | [6] 12.8%

COC(=O)c1ccc(F)cc1
inactive: [1] -53.9% | [2] -25.9% | [3] -25.5% | [4] -1.45% | [5] -51.6% | [6] -46.3%

Cc1nn(C(=O)c2c(-c3ccccc3)noc2C)c(C)c1N=Nc1cc(C(F)(F)F)cc(C(F)(F)F)c1
inactive: [1] -6.2% | [2] -8.85% | [3] -2.9% | [4] 20.5% | [5] -2.7% | [6] 0.6%

CCN(c1ccccc1)c1nsc(Cl)n1
inactive: [1] -3.25% | [2] -10.8% | [3] -15.9% | [4] -9.4% | [5] 8.25% | [6] -16%

O=C(/C=C/c1ccco1)CCN1CCOCC1
inactive: [1] 8.15% | [2] -4.6% | [3] 24.8% | [4] -44.1% | [5] -7.25% | [6] 13.8%

Cc1ccc(S(=O)(=O)CC(=O)CC(=O)C(=O)Nc2ccc(C)cc2C)cc1
inactive: [1] 2.15% | [2] -9.2% | [3] -21.1% | [4] 2% | [5] -8.55% | [6] 12.8%

CC(C)NC(=O)OCc1c(COC(=O)NC(C)C)c2n(c1-c1ccc(Cl)c(Cl)c1)CCS2(=O)=O
inactive: [1] -0.5% | [2] 2.2% | [3] 4.5% | [4] -36.1% | [5] -1.95% | [6] 8.15%

OCC1OC(Oc2ccccc2)C(O)C(O)C1O (centres undefined)
inactive: [1] 8.15% | [2] 30.6% | [3] 21.8% | [4] -1% | [5] 33% | [6] 24.1%

COc1cccc(-n2cnc3c(=S)nc[nH]c32)c1
inactive: [1] 4.2% | [2] -9.3% | [3] 9.7% | [4] -41.6% | [5] -4.85% | [6] 1.9%

Cn1cnc2cc3c(cc2c1=O)nc1n3CCCC1
inactive: [1] -1.7% | [2] -2.5% | [3] -12.6% | [4] -12.4% | [5] -6.75% | [6] -6.8%

CCOC(=O)/C=C(/C)N
inactive: [1] -19.1% | [2] -7.25% | [3] -14.2% | [4] 8.45% | [5] 1.85% | [6] -0.75%

CCc1ccc(N=Nc2c(F)c(F)c(NC(C)=O)c(F)c2F)cc1
inactive: [1] -3.95% | [2] 11.3% | [3] -10.5% | [4] 6.9% | [5] 7.9% | [6] -13.4%

CC(C)=NOCCC#N
inactive: [1] 22.5% | [2] -0.05% | [3] -4.8% | [4] -16.6% | [5] 8.35% | [6] -14.3%

COC(=O)C(Cc1c[nH]c2ccccc12)NC(=O)C(Cc1cnc[nH]1)NC(=O)C1CCC(=O)N1C(=O)OCc1ccccc1 (centres undefined)
inactive: [1] -10.2% | [2] -3.55% | [3] -2% | [4] -2.35% | [5] -1.35% | [6] -5.1%

COC(=O)C1OC(O[C@H]2CC[C@]3(C)[C@H]4CC=C5[C@@H]6CC(C)(C)CC[C@]6(C(=O)OC)[C@H](O)C[C@@]5(C)[C@]4(C)CC[C@H]3C2(C)C)C(O)C(O)C1O (some centres undefined)
inactive: [1] 14.4% | [2] 37.6% | [3] 26.6% | [4] 26.4% | [5] 21.4% | [6] 33.4%

CC(=O)OC1CC2C=CC1C2 (centres undefined)
inactive: [1] -3.55% | [2] -3.8% | [3] 3.6% | [4] 1.65% | [5] 15.4% | [6] -7.7%

CN(C)S(=O)(=O)C(c1ccccc1)C(c1ccccc1)S(=O)(=O)N(C)C (centres undefined)
inactive: [1] 47% | [2] -4.4% | [3] 27.1% | [4] 2% | [5] -4.75% | [6] 1.5%

CC1=NN(C(=O)c2ccccc2O)C(=O)/C1=C/c1cccc([N+](=O)[O-])c1
inactive: [1] 47.8% | [2] 26.9% | [3] 37.1% | [4] 28.1% | [5] 61.1% | [6] 33.8%

CC(=O)C1CCC2C3C=C(C)C4=CC(=O)CCC4(C)C3(F)C(=O)CC12C (centres undefined)
inactive: [1] 13.8% | [2] -12.2% | [3] 6% | [4] -13.1% | [5] 14.2% | [6] 15.9%

O=C(O)CNC(=O)CNC(=O)c1ccc2ccccc2n1
inactive: [1] 2.7% | [2] -4.05% | [3] 11.1% | [4] 10.7% | [5] -14.3% | [6] 15.9%

N#Cc1nc(Nc2ccc([N+](=O)[O-])cc2)sc1N
inactive: [1] 55.1% | [2] 33.8% | [3] 31.1% | [4] 36.2% | [5] 19.9% | [6] 22.4%

OCCN(CCO)c1nc(N(CCO)CCO)nc(N(CCO)CCO)n1
inactive: [1] 19.8% | [2] 16.4% | [3] 20.2% | [4] 31.5% | [5] 17.2% | [6] 19.6%

Cc1cccc(Cc2ccccc2C(=O)c2ccccc2)c1C
inactive: [1] 5.75% | [2] -6.75% | [3] -5.5% | [4] -19.2% | [5] 7.4% | [6] -17.1%

Cc1ncc([N+](=O)[O-])n1CCNS(=O)(=O)CCCn1ccnc1[N+](=O)[O-]
inactive: [1] -4.85% | [2] -17.1% | [3] -18.9% | [4] -25.7% | [5] -18.5% | [6] -58.7%
